In the supplement of paper PMC10981050:
“And” between values parts separate entries of the source, which are not always exact repeats. Equal entries are not always repeated. Structures can show the parent of a compound that is named as a salt.

Columns and labels:
Assay in all cases: cell viability relative to vehicle control; higher = less cytotoxic
Settings in all cases: 10 µM
K562 = tested on: K562
How it was run: (§1)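 After removal of identity-inconsistent compounds, the Selleck bioactive, kinase and epigenetic probe libraries were screened on CRISPR-edited mutant clones and isogenic wild-type clones of four leukaemia lines. Plates were 384-well, each well holding 2000 cells in 50 µL medium and receiving a single 10 µM acoustically dispensed dose. CellTiter-Glo luminescence was read 48 h later, after the supernatant was taken off. Genedata Screener was used to express viability as percent of the on-plate vehicle control.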

MARIMO = tested on: MARIMO
How it was run: as §1

MOLM14 = tested on: MOLM14
How it was run: as §1

OCI-AML2 = tested on: OCI-AML2
How it was run: as §1

Structure (SMILES)	cell viability (K562; SRSF2 genotype: SRSF2 P95H/wt)	cell viability (K562; SRSF2 genotype: SRSF2 wt/wt) [%]	cell viability (MARIMO; SRSF2 genotype: SRSF2 P95H/wt) [%]	cell viability (MARIMO; SRSF2 genotype: SRSF2 wt/wt) [%]	cell viability (MOLM14; SRSF2 genotype: SRSF2 P95H/wt) [%]	cell viability (MOLM14; SRSF2 genotype: SRSF2 wt/wt) [%]	cell viability (OCI-AML2; SRSF2 genotype: P95H/wt) [%]	cell viability (OCI-AML2; SRSF2 genotype: wt/wt) [%]
CCOc1ccccc1OCCN[C@H](C)Cc1ccc(OC)c(S(N)(=O)=O)c1 [Tamsulosin]	100% and 96%	90.7	85.2	103	97.5	98	87.4	105
O=C(Nc1ccc(Br)cc1)c1ccc(Br)c(S(=O)(=O)NCc2ccccc2)c1	83.5% and 88.7%	86.8	88.5	93.7	96.9	96	76.2	76
CNc1ccc([N+](=O)[O-])c(Nc2ccc3[nH]ncc3c2)n1	59.1% and 76.9%	58.6	50.4	60	18.1	9.24	18.9	26.6
COC1=C(OC)C(=O)C(CCCCCCCCCCO)=C(C)C1=O [Idebenone]	78.7% and 86.7%	86.9	85.6	89.6	88	88.7	68.8	75.2
COCCc1ccc(OCC(O)CNC(C)C)cc1 (stereo not drawn) [Metoprolol tartrate]	107% and 106%	106	102	104	104	105	106	106
CNCCc1ccccn1 [Betahistine]	102% and 100%	102	100	103	101	105	102	105
NC(=O)c1ccc(N(C(N)=O)c2c(F)cccc2F)nc1-c1ccc(F)cc1F	97.7% and 97.3%	94.1	94	97.5	96.1	105	95.3	103
CC1(C)CCC(C)(C)c2cc(NC(=O)c3ccc(C(=O)O)cc3)ccc21 [Tamibarotene]	94.1% and 91.6%	90.8	93.1	99.2	88.8	98.3	37.4	61.5
COc1cc([C@@H]2c3cc4c(cc3[C@@H](O[C@@H]3O[C@@H]5CO[C@@H](c6cccs6)O[C@H]5[C@H](O)[C@H]3O)[C@H]3COC(=O)[C@H]23)OCO4)cc(OC)c1O [Teniposide (Vumon)]	8.79% and 17.8%	6.27	3.97	2.15	0.52	0.37	0.66	0.72
OCCn1cc(-c2ccc3c(c2)CC/C3=N\O)c(-c2ccncc2)n1	110%	111	85	73	89.8	94	94.4	80.8
CC(=O)OCC=Cc1ccccc1 [Cinnamyl acetate]	98.4% and 95.9%	104	99.4	95.9	101	102	101	111
OCc1cc([C@@H](O)CNCCCCCCOCCOCc2c(Cl)cccc2Cl)ccc1O [Vilanterol Trifenate]	85% and 94.3%	87	79.5	86.2	72.8	82.9	73.9	76.3
CC(=O)N1CCC(Nc2cc(C(=O)NC[C@H](O)CN3CCc4ccccc4C3)ncn2)CC1	91.8% and 96.6%	90.9	88.8	103	87.6	94.5	78.3	85.2
Cc1[nH]c2ccccc2c1CCNC(=O)c1cccs1	92% and 93.8%	100	90	97.2	106	99.4	94.5	97.4
CCC(C)C(NC(=O)C(C(C)CC)N(C)C(C)=O)C(=O)NC(C(=O)NC(CC(C)C)C(=O)C1(C)CO1)C(C)O (stereo not drawn) [Epoxomicin (BU-4061T)]	1.56% and 1.91%	0.91	0.3	0.71	0.14	0.17	0.15	0.14
O=C1C(=O)c2ccccc2C(O)=C1C1CCC(c2ccc(Cl)cc2)CC1 (stereo not drawn) [Atovaquone (Atavaquone)]	87.9% and 81.8%	79.7	87.9	95.8	84.7	88.7	84.8	90.1
CCOC(=O)c1c(CSc2ccccc2)n(C)c2cc(Br)c(O)c(CN(C)C)c12 [Arbidol HCl]	50.6% and 70.1%	61.6	48	54.8	47.8	32.9	53.5	43.8
CNS(=O)(=O)C[C@H]1CC[C@H](N(C)c2[nH]cnc3nccc2-3)CC1 [Oclacitinib maleate]	95.6% and 99.2%	103	95.5	102	55.9	73	77.5	72.5
COc1cc(C(=O)NC2CCN(C)CC2)ccc1Nc1ncc2c(n1)N(C1CCCC1)CC(F)(F)C(=O)N2C	24.5% and 48.3%	44.6	31.6	26.3	15	5.38	4.16	9.85
Clc1ccc(C(Cn2ccnc2)OCc2ccc(Sc3ccccc3)cc2)c(Cl)c1 (stereo not drawn) [Fenticonazole nitrate]	76.5% and 67.7%	63.8	62.4	78	70.6	73	63.3	69.1
CC(=O)OCOC(=O)CN(CC(=O)OCOC(C)=O)c1ccccc1OCCOc1ccccc1N(CC(=O)OCOC(C)=O)CC(=O)OCOC(C)=O	18.9% and 10.1%	6.38	1.03	0.7	0.2	0.25	2.33	4.73
